Nrf2 ARE act: activators of Nrf2 (ARE) signaling. AREc32 ARE-luciferase reporter (MCF7-derived line), luminescence, 24 h. Potency, µM (doses to about 46.1 µM), usual class: activators. 410,000 compounds, 0.31% hits. AID 624171; also: nearly all actives have a fitted effect of over 65% in size
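AREc32 cells carrying an ARE-driven firefly luciferase, 1000 cells/well in OPTI-MEM with 5% FBS, dosed after overnight attachment and incubated 24 hr at 37 deg C. Steady-Glo luminescence read after 30 min at RT.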
Nrf2 inh: blocks Nrf2 signaling; A549 ARE-Fluc reporter, luciferase luminescence, 18-24 h; Potency, µM (highest dose often 46 µM), hits mostly inhibitors; 360,000 compounds, 2.1% hits; AID 504444; also: nearly all actives have a fitted effect of over 60% in size
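Nrf2 activity is the BugLite luminescence, read 15 min after reagent at room temperature, following CellTiter-Fluor cytotoxicity readout (30 min, 37C). Compound titrations were applied for 18-24 h to 5000 A549 ARE_Fluc cells/well in 5% FBS OPTI-MEM.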
IL2 activator: activators of IL-2 | IL-2 activation reporter assay, cell-based qHTS; stimulated with anti-CD3/CD4/CD28 beads; in transgenic mouse T cells | activation, % (series mostly up to about 46 µM) | 360,000 compounds, 0.065% hits | AID 652025; in the data active = activation above about 50%; inconclusive = mostly about 30% to 49%
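Screening format: compound pinned onto unstimulated transgenic mouse T cells, 60 min incubation, then anti-CD3/anti-CD4/anti-CD28 bead stimulation for 18 hours at 37 degrees C, followed by EGFP and DsRed detection.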
A549 viability: counter-screen for Nrf2 inhibitors: cytotoxicity in A549 cells | A549 ARE-Fluc cells, CellTiter-Fluor viability, 18-24 h | 390,000 compounds, 0.16% hits | Potency, µM (top dose mostly 46 µM), actives largely listed as inhibitors
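Cytotoxicity counterscreen: CellTiter-Fluor fluorescence was measured in A549 ARE_Fluc cells after 18-24 h of compound exposure in a concentration series. The subsequent BugLite luminescent read reports ARE-luciferase activity.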
Of the large screens only hits and unclear results are named; the others gave an inactive call. This is a sample that favours compounds with a hit; in the whole collection about 2.3% have one here. Unless noted, calls follow the shape of the dose curve; as a rule, active = well fitted curve in the direction sought with a large enough effect; inconclusive = small, poorly fitted or top-dose-only effect, or another doubt; inactive = no such curve, though single readings can be large; an effect the other way counts as inactive or inconclusive.

COc1ccc2c(c1)Cc1sc(NC(=O)c3cccc(C)c3)nc1-2	Nrf2 inh 21µM (no result: IL2 activator)
Cc1ccc(-c2csc(N3CCC(C(N)=O)CC3)n2)cc1	none
COc1cccc(C(=O)Nc2ccc(Cl)c(-c3nc4ccccc4[nH]3)c2)c1	Nrf2 inh inconclusive, A549 viability inconclusive (no result: IL2 activator)
COC(=O)c1ccsc1NC(=O)CCS(=O)(=O)c1ccccc1	Nrf2 ARE act 13µM
O=C(N/N=C/c1ccc([N+](=O)[O-])o1)c1cc(-c2ccc(-c3ccccc3)cc2)nc2ccccc12	Nrf2 inh inconclusive
CCc1ccccc1Nc1nc2ccccc2[nH]1	Nrf2 inh 14.6µM
c1ccc(-c2ccc(-c3nc(-c4ccncc4)no3)cc2)cc1	Nrf2 inh inconclusive
COc1ccc(-c2cc(C(=O)Nc3ccc(OC)cc3OC)no2)cc1	none
COc1ccc(Nc2nc(C#N)nc(NC3CCCC3)n2)cc1	Nrf2 inh inconclusive (no result: Nrf2 ARE act, IL2 activator)
COc1cc(OC)c(NS(=O)(=O)c2cc3c(cc2C)NC(=O)CO3)cc1Cl	none (no result: IL2 activator)
Oc1ccc(NCc2ccccc2F)c2cccnc12	none (no result: Nrf2 ARE act, IL2 activator)
Cc1sc(NC(=O)CSc2ncn(-c3ccccc3)n2)nc1-c1ccccc1	Nrf2 inh 11.6µM
O=C1c2ccccc2C(=O)N1c1cccc(Cl)c1	none (no result: Nrf2 ARE act, IL2 activator)
Cc1ccc(Oc2c(C(F)(F)F)oc3c(CN4CCCCC4C)c(O)ccc3c2=O)cc1 (stereo not given)	none (no result: IL2 activator)
Cc1c(Cl)cccc1NC(=O)CSc1ncccc1C(=O)Oc1ccccc1Cl	none (no result: Nrf2 inh, IL2 activator)
Cc1ccccc1-c1nc(-c2cccnc2)no1	Nrf2 ARE act 13µM, Nrf2 inh inconclusive
CCN(CC)c1nc(Nc2ccccc2)nc(Oc2ccc(=O)n(C)n2)n1	none
Cc1ccc(-c2nc3sc(CCNS(=O)(=O)c4cc(F)ccc4F)c(C)n3n2)cc1	none (no result: Nrf2 inh, IL2 activator)
COc1ccc(C(=O)c2sc3nc(C)cc(-c4cccs4)c3c2N)cc1	Nrf2 ARE act inconclusive, Nrf2 inh inconclusive, A549 viability inconclusive
COc1cc(/C=C2\SC(=O)N(c3cccc(Cl)c3)C2=O)cc([N+](=O)[O-])c1O	Nrf2 inh inconclusive, A549 viability 13µM
CC(C)(C)c1ccc(C2Sc3ccccc3NC3=C2C(=O)c2ccccc23)cc1 (stereo not given)	Nrf2 inh 18.4µM, A549 viability inconclusive (no result: IL2 activator)
CCOC(=O)c1ccc(N2C(=O)c3n[nH]c(-c4cccs4)c3C2c2ccc(C(C)C)cc2)cc1 (stereo not given)	Nrf2 inh 23µM, A549 viability inconclusive (no result: IL2 activator)
CCc1nc(N2CCN(C(=O)CCl)CC2)c2c3c(sc2n1)CC(C)CC3 (stereo not given)	Nrf2 ARE act inconclusive
CCC(=O)N1CCc2cc(Br)cc(S(=O)(=O)N3CCC(C(=O)Nc4ccccc4F)CC3)c21	Nrf2 inh 13µM (no result: IL2 activator)
CC(=O)c1sc(Nc2ccccn2)nc1C	Nrf2 ARE act 11µM, Nrf2 inh inconclusive
COc1cc(Cn2c(=O)oc3ccc(C)cc32)ccc1OCCC(C)C	Nrf2 inh 21µM (no result: IL2 activator)
CC(=O)Nc1ccc(-c2csc(NNC(=O)c3ccccc3)n2)cc1	Nrf2 inh 13µM, A549 viability inconclusive
Nc1c2ccccc2nc2ccccc12	Nrf2 inh 21µM, A549 viability inconclusive
CC(=O)N1c2ccc(S(=O)(=O)NCC3CCC(C(=O)Nc4cc(C)ccn4)CC3)cc2CC1C (stereo not given)	Nrf2 inh 23.1µM, A549 viability inconclusive
CC(C)COc1ccc(C(=O)Nc2ccc([N+](=O)[O-])cc2)cc1	none
COc1ccc(NC(=O)CSc2nc(C)cc(C)c2C(=O)Nc2cccc(C)c2)cc1	none (no result: IL2 activator)
Nc1nn(-c2ccccc2)c(N)c1N=Nc1ccc2c(c1)OCO2	A549 viability 15µM
COc1cccc(CC(=O)Nc2c(C(=O)N3CCN(c4ccccc4F)CC3)oc3ccccc23)c1	none (no result: IL2 activator)
Fc1ccc(-n2nc(-c3ccccc3)c3cnc4ccccc4c32)cc1Cl	none (no result: IL2 activator)
O=C(Nc1ccc(Cl)cc1)c1cc(S(=O)(=O)N2CCOCC2)cs1	Nrf2 inh 4.6µM, A549 viability inconclusive
O=C(C1CCC(Cn2c(=O)c3sccc3n(Cc3cccc(F)c3)c2=O)CC1)N1CCCCC1 (stereo not given)	Nrf2 inh inconclusive (no result: IL2 activator)
O=C(COc1ccc(F)cc1)OCc1cc(=O)n2nc(C3CCCCC3)sc2n1	Nrf2 inh inconclusive (no result: IL2 activator)
Nc1nsc2ccccc12	Nrf2 ARE act 11µM, Nrf2 inh inconclusive
Oc1cccc2ccc(/C=C/c3ccccc3Br)nc12	Nrf2 ARE act 10µM
